Assay results reported in PubChem BioAssay AID1578 (Sanford-Burnham Center for Chemical Genomics, 2009).
The whole screen tested about 290,000 compounds, of which about 3,000 (1%) were called active. Shown is part of a subset that was picked to be rich in actives. Values without a mark were called inactive. No stated cut-off is given here; in the data, active means inhibition mostly above about 36% (no sharp cut-off); inactive means mostly below about 34%.

Experiment: inhibition of NOD1-driven NF-kB reporter – cell-based, luminescence, uHTS, primary screen (AID 1578);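 further: HEK-293T reporter cells stimulated with the NOD1 agonist gamma-tri-DAP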
Details: NOD1-driven NF-kB luciferase reporter cells, at 4 µM, active compounds read high

| Compound | inhibition |
| --- | --- |
| Cc1c(N)cc[n+](CC(=O)c2ccccc2)c1C | -3.9% |
| Cc1c(CCOC(=O)c2cc([N+](=O)[O-])cc([N+](=O)[O-])c2)sc[n+]1CC(=O)c1ccccc1 | -27.6% |
| Cc1ccc2[nH]cc(/C=C/c3cc[n+](C)cc3)c2c1 | 4.2% |
| Cc1ccc(NC(=O)COC(=O)C(NS(=O)(=O)c2ccc(Cl)cc2)C(C)O)c(Br)c1 (centres undefined) | -22.2% |
| Cc1cc(Cl)ccc1NC(=S)N1CCN(Cc2ccc3c(c2)OCO3)CC1 | 79.9% (active) |
| CCN(CC)S(=O)(=O)c1ccc(-c2ccc(S(=O)(=O)N(CC)CC)cc2)cc1 | 39.7% |
| C=CCNCCCCOc1cccc(Br)c1 | 11.4% |
| CCN1CCN(Cc2ccc(NC(=O)c3ccc(C)c(NC(=O)c4cccc5[nH]ccc45)c3)cc2C(F)(F)F)CC1 | -0.1% |
| Cc1ccc(/C=[N+](/[O-])C2SC(=S)N(C)C2(C)C)cc1 (centres undefined) | -10.5% |
| NC(=O)C(C(=O)/C=C/c1ccc(Cl)cc1)=C1SCCS1 | 60.5% (active) |
| O=c1[nH]nc(SCCS(=O)(=O)c2ccc(F)cc2)n1-c1ccccc1 | -11.2% |
| COc1ccc(-n2c(=O)c(CCC(=O)N(C)Cc3ccccc3C)nc3ccccc32)cc1 | -8.4% |
| Cc1ccc(C)c(-n2nnnc2SCC(=O)Nc2c(C)n(C)n(-c3ccccc3)c2=O)c1 | -6.2% |
| CCN1C(=O)c2cccc3c(S(=O)(=O)NCc4ccco4)ccc1c23 | -23% |
| CC1=CC(=C2C(=O)c3ccccc3C2=O)C=C(C)O1 | -62.6% |
| CC(=O)Nc1ccc2[nH]c3ccccc3c2c1 | -15.1% |
| CCOc1ccc(-c2c(C(=O)N/N=C/c3ccco3)nnn2-c2nonc2N)cc1 | -7.1% |
| COCCNC(=O)Cn1c(=O)n(C)c2ccccc21 | -14% |
| O=C(CCCN1C(=O)/C(=C/c2cccs2)SC1=S)Nc1ccccn1 | 63.6% (active) |
| OCCC1CN(Cc2cccc3nonc23)CCN1C1CCCCC1 (centres undefined) | -25.9% |
| O=C(Nc1cnc2ccccc2c1)c1ccncc1 | -21.5% |
| Cc1c(O)ccc2c(CC(=O)N[C@@H](Cc3c[nH]c4ccccc34)C(=O)O)cc(=O)oc12 | -0.1% |
| CCOC(=O)c1[nH]ncc1CN1CCCC(C(=O)c2ccc(OC)c(OC)c2)C1 (centres undefined) | 111% (active) |
| COC(=O)c1ccc(C23CC4(C2)[C@H](CN(Cc2ccc(-c5ccccc5)cc2)[C@@H]4c2ccccc2)C3c2ccc(Cl)nc2)cc1 (some centres undefined) | -11.8% |
